# Compound activity: PubChem BioAssay, The Scripps Research Institute Molecular Screening Center
# GalR3 antagonist – blocks the human galanin receptor 3; HEK293 GalR3-CNG cAMP membrane potential fluorescence; galR3 body fused to GalR1 C-terminus; hit rate 0.44% among 360,000; O60755; inhibition, % at 3 µM; AID 651719;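 active means inhibition above the screen-wide average plus 3 SD, cut at about 13% in these data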;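 further: forskolin and galanin both at EC90 stimulate the cells; cAMP rise reported by CNG channel membrane potential dye signal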
# SRC1 inh – inhibitors of human steroid receptor coactivator 1 (SRC1); hit rate 0.12% among 360,000; inhibition, % at 3.6 µM; Q15788; HEK293 GAL4-SRC1 luciferase reporter, luminescence; AID 588354;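 active means inhibition above the campaign mean plus 3 SD, with each screening campaign given its own cutoff, cut at about 60% in these data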
# Target sequence (Q15788 whole entry, looked up, the tested form may be a part): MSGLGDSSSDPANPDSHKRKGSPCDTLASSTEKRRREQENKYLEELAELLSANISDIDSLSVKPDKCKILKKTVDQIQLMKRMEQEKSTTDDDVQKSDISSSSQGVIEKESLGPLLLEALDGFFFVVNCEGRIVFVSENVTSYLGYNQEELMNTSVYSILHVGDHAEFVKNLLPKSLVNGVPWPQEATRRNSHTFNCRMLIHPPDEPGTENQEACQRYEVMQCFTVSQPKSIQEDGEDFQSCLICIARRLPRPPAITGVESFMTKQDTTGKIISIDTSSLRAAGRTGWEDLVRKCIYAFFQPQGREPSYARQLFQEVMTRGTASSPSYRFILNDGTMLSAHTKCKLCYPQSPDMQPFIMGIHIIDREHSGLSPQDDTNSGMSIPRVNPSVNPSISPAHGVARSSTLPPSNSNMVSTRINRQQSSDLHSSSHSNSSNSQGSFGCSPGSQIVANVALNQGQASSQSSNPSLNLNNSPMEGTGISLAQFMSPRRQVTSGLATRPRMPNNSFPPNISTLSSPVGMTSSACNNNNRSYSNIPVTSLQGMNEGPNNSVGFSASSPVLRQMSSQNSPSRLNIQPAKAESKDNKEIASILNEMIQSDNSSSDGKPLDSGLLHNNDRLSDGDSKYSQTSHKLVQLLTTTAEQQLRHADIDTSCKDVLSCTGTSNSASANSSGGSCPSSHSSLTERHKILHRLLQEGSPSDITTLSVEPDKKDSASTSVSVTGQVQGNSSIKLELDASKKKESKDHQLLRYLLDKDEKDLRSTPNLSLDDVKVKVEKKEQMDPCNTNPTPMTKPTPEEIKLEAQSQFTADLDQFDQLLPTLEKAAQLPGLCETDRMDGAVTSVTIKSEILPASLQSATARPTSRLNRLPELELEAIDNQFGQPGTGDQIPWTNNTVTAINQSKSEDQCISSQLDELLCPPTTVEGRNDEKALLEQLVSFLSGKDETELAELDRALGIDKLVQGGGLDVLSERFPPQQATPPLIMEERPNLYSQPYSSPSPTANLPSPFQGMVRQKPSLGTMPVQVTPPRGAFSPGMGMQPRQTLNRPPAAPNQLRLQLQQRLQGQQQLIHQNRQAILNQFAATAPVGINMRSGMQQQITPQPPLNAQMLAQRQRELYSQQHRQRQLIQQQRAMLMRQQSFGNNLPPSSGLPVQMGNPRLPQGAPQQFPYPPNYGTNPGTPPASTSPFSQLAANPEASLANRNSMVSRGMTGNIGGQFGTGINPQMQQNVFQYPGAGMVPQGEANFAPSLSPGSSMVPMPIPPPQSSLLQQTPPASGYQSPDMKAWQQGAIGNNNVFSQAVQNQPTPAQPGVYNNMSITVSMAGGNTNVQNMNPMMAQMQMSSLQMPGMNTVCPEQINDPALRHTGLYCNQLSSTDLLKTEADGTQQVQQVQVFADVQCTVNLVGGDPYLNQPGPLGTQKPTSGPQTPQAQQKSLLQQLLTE
# NCOA2 inhibitor – inhibits human steroid receptor coactivator 2. Q15596. HEK293 GAL4-SRC2 luciferase reporter, luminescence. hit rate 0.17% among 370,000. inhibition, % at 9 µM;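 active means inhibition above the mean inhibition of all tested compounds plus 3 SD, set per campaign, cut at about 52% in these data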
# LRH-1 inv ag – NR5A2 inverse agonism in reporter assay. AID 602396. O00482. inhibition, % at 3.6 µM. HEK293T StAR-luciferase reporter, LRH-1 transfected, 24 h. hit rate 0.13% among 360,000;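 active means inhibition above the mean inhibition of all tested compounds plus 3 SD, cut at about 73% in these data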
# SRC3 inh – human NCOA3 inhibition; HEK293 GAL4-SRC3 luciferase reporter, luminescence; inhibition, % at 3.6 µM; AID 588352; Q9Y6Q9; hit rate 0.17% among 360,000;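 active means inhibition above a per-campaign cutoff, the mean of all compounds plus 3 SD, cut at about 60% in these data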;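 further: higher means less SRC3-driven luciferase light from the GAL4 reporter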
# COUP-TFII inh – inhibitors of human COUP-TFII (NR2F2) | P24468 | HEK293T NGFI-A luciferase reporter, luminescence | inhibition, % at 8.6 µM | hit rate 0.7% among 370,000 | AID 686940;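 active means inhibition above a per-plate cutoff, mean inhibition of test wells between control levels plus 3 SD, cut at about 38% in these data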;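 further: cells cotransfected with COUP-TFII expression vector driving the NGFI-A reporter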
# Gal4-VP16 ctr – counter-screen for COUP-TFII antagonists: inhibitors of VP16. hit rate 25% among 2,500. AID 687007. HEK293 Gal4-VP16 luciferase reporter, luminescence. inhibition, % at 8.5 µM. shares compounds with COUP-TFII inh; in the data active means inhibition above about 13%
# COUP-TFII conf – confirmation of human COUP-TFII (NR2F2) inhibitors | shares compounds with COUP-TFII inh | HEK293 NGFI-A luciferase reporter, luminescence | inhibition, % at 8.5 µM | hit rate 45% among 2,500;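 active means mean inhibition over three repeats above a set limit taken from the earlier primary screen, cut at about 38% in these data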
# Numbers stand for hits; n = inactive; x = not tested or not shown; ! = repeats disagree. Rows were chosen to be rich in hits. Some 1.1% of all compounds tested hit in one or more screens of this group.
SMILES,GalR3 antagonist,SRC1 inh,NCOA2 inhibitor,LRH-1 inv ag,SRC3 inh,COUP-TFII inh,Gal4-VP16 ctr,COUP-TFII conf
Cc1cc(=O)oc2cc(OCC(=O)OCC(=O)Nc3ccccc3Br)ccc12,n,n,n,n,n,54.7,n,n
COc1ccc(-c2cc3nc(C)n(N)c(=O)c3s2)cc1,n,n,71,n,70,66,60,77
CC(C)(C)c1ccc(C(=O)Nc2ccc(CC(=O)O)cc2)o1,n,n,87.1,n,n,94.7,84.3,90.5
O=C(COc1ccc(Cl)cc1Cl)Nc1ccccn1,n,62.5,82.1,n,n,89.4,63.9,82.2
Cc1ccc(C)c(OCc2cc(C(=O)NC3CCN(Cc4ccccc4)CC3)no2)c1,n,n,n,n,n,48.0,n,n
Cc1ccc(-c2csc3ncnc(N4CCN(S(=O)(=O)c5ccc(C#N)cc5)CC4)c23)cc1,n,n,n,n,n,n,x,x
N=c1c2c(n(Cc3ccccc3)c3c1CCC3)CCC2,n,n,n,n,n,41,n,n
CCC1Sc2ccc(S(=O)(=O)Nc3ccc(OC)c(OC)c3)cc2NC1=O (stereo unspecified),n,n,n,n,n,52,n,n
Cc1ccc(NC(=O)Cc2n[nH]c(=O)c3ccccc23)cc1S(=O)(=O)N1CCCCCC1,n,n,n,n,n,38,n,n
COc1ccc(COc2ccccc2C(=O)NCc2ccccc2)cc1F,n,n,n,n,n,41.5,n,n
COC(=O)N(C)c1nc2ccccc2s1,n,n,n,n,n,n,x,x
O=C(Nc1ccncc1)c1ccc(Cl)c(S(=O)(=O)N2CCCCC2)c1,n,n,n,n,n,61,n,40
Cc1cccc(NC(=O)NN(C(=O)c2ccccc2Cl)C(C)(C)C)c1,x,x,n,x,x,n,x,x
COc1cc(NC(=O)c2cccc3c(-c4cccnc4)coc23)cc(OC)c1OC,n,n,n,n,n,52.0,n,n
Cc1noc(C)c1NC(=O)N(C)C[C@@H]1OCc2cn(nn2)CCCC(=O)N([C@@H](C)CO)C[C@H]1C,n,x,n,x,x,n,x,x
C[C@@H]1COc2cc(N3CCCC3)ccc2S(=O)(=O)N1C,x,x,n,x,x,n,x,x
O=C(CCc1ccc(S(=O)(=O)N2CCOCC2)cc1)Nc1nc(COc2ccccc2)cs1,n,n,n,n,n,39,n,n
CCOc1ccc(C2C=C(c3ccc(F)cc3)Nc3ncnn32)cc1 (stereo unspecified),n,n,n,n,n,n,x,x
Cn1nc(C(F)(F)F)c(C#N)c1N1CCN(c2ccc(F)cc2)CC1,n,n,n,n,n,45.1,n,n
CN(C(=O)c1ccc2ccccc2c1)c1ccccn1,n,n,n,n,n,n,x,x
Cc1ccc(S(=O)(=O)N2CCCC(C(=O)NCCN3CCC(Cc4ccccc4)CC3)C2)cc1 (stereo unspecified),x,x,n,x,x,n,x,x
Cc1ccc(NC(=O)N2CCc3ccccc32)cc1,n,n,n,n,n,n,x,x
Cc1cc(=O)oc2c(C(=O)/C=C/c3ccccc3)c(O)ccc12,n,n,n,n,n,n,x,x
CCN(CC)C(=O)c1oc2ccc(S(=O)(=O)N3CC(C)CC(C)C3)cc2c1C (stereo unspecified),n,n,n,n,n,51.2,n,48.6
CCOC(=O)c1c(NC(=S)N2CCN(C)CC2)sc2c1CCN(C(=O)OCC)C2,n,n,n,n,n,39.3,n,n
SMILES,GalR3 antagonist,SRC1 inh,NCOA2 inhibitor,LRH-1 inv ag,SRC3 inh,COUP-TFII inh,Gal4-VP16 ctr,COUP-TFII conf
CCOC(=O)C1(Cc2ccc(OC)cc2)CCN(C(=O)c2sc(C)nc2C)CC1,n,n,n,n,n,n,x,x
COc1ccccc1N1CCN(Cc2cc(Br)c(O)c3ncccc23)CC1,x,n,n,73,n,47,n,n
Cc1cc(C)n(-c2ccc(C(=O)Nc3ccc(C)c(S(=O)(=O)N(C)C)c3)cc2)n1,n,n,n,n,n,48,n,n
Cc1cc(C(=O)COC(=O)c2ccco2)c(C)n1Cc1ccco1,n,n,n,n,n,58.4,n,n
CCn1c(SCC(=O)c2ccc(-c3ccccc3)cc2)nnc1-c1ccccc1OC,x,x,n,x,x,n,x,x
CC(=O)NC1C(=O)N(Cc2ccccc2)c2ccc(Br)cc21 (stereo unspecified),n,n,n,n,n,38,n,n
O=C(NC1CCCCN(Cc2ccc(Cl)cc2)C1=O)c1cccc(C(F)(F)F)c1 (stereo unspecified),x,x,n,x,x,n,x,x
Cc1cc(Cl)ccc1OCCCC(=O)NO,n,n,n,n,n,51.8,n,47.2
O=C(OC12CCCN(C1)/C(=C/c1ccc(Cl)cc1)C2)c1ccc(Cl)cc1 (stereo unspecified),x,x,n,x,x,n,x,x
Cc1ccccc1S(=O)(=O)NC(=O)C1(C)CCN1C(=O)CC1CCCC1 (stereo unspecified),n,n,n,n,n,n,x,x
Cc1ccc(/C=N/Nc2cccc(C(=O)O)c2)s1,n,n,n,n,n,n,x,x
On1ccccc1=S,n,n,n,n,n,66,87,46
Cc1cc(C)n(-c2ccc(C(=O)Nc3ccc(S(=O)(=O)N(C)C)cc3)cc2)n1,n,n,n,n,n,n,x,x
CC1=CC2(C(Cc3ccccc3)N(CC3CC3)C(=NC(=O)c3ccccc3)N2C(=O)OCc2ccccc2)n2c(=O)n(-c3ccccc3)c(=O)n2C1 (stereo unspecified),x,x,n,x,x,n,x,x
Cc1ccc(OCCCC(=O)Nc2ccc(Cl)c(S(=O)(=O)N3CCOCC3)c2)cc1,n,n,n,n,n,57,n,n
CCN(CC)C(=O)CC[C@H]1CC[C@]2(CCCN(Cc3ccccn3)C2)O1,x,x,n,x,x,n,x,x
CC1CCc2nc(NC(=O)CSc3nc4ccccc4o3)sc2C1 (stereo unspecified),n,n,n,n,n,43,31,68
COc1ccc(-c2csc3ncn(Cc4ccccc4)c(=O)c23)cc1,n,n,n,n,n,n,x,x
O=S(=O)(c1ccccc1C(F)(F)F)N1CCN(c2ncnc3sccc23)CC1,n,n,n,n,n,n,x,x
Cc1nc2ccc(S(=O)(=O)NCC(=O)NCc3ccc(F)cc3)cc2s1,x,x,n,x,x,n,x,x
C[n+]1cc2c3c(ccc2c2ccc4cc5c(cc4c21)OCO5)OCO3,n,x,87,x,x,106,95,107
